Most compounds without a hit are left out; they make up all but 3.9% or so of the library.
3CLpro inhibitor: SARS-CoV 3CLpro protease inhibition; recombinant SARS-CoV 3CLpro, quenched FRET peptide cleavage; inhibition, % at 6 µM; hit rate 0.14% among 290,000; in the data active = inhibition above about 12%
PrPC surface inh: inhibitors of human cell surface prion protein PrPC. P04156. TR-FRET read-out. inhibition, % at 13.8 µM. hit rate 0.43% among 370,000. AID 720596; in the data active = inhibition above about 24%; also: 0% = median of the test wells and 100% = reference compound wells
GDH-TPI counter-1: GDH-TPI coupled enzyme inhibition counter-screen | hit rate 1.2% among 360,000 | inhibition, % at 4.8 µM | GDH-TPI coupled enzyme counterscreen, NADH absorbance; in the data active = inhibition above about 30%;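 also: 0% = DMSO wells and 100% = wells lacking the enzyme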
BH1578 lux ind: quorum light induction in luxS cqsA deficient V. cholerae | hit rate 0.16% among 350,000 | activation, % at 18.7 µM | V. cholerae BH1578 lux reporter, luminescence, 6 h; in the data active = activation mostly above about 9.7%, no sharp cut-off
FBA Mtb inh: inhibits M. tuberculosis FBA enzyme | purified M. tuberculosis FBA, fluorescence read-out | inhibition, % at 1 µM | hit rate 2.3% among 360,000 | AID 588726;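 also: 0% = vehicle and 100% = reference inhibitor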
Target sequence (P9WQA3 whole entry, looked up): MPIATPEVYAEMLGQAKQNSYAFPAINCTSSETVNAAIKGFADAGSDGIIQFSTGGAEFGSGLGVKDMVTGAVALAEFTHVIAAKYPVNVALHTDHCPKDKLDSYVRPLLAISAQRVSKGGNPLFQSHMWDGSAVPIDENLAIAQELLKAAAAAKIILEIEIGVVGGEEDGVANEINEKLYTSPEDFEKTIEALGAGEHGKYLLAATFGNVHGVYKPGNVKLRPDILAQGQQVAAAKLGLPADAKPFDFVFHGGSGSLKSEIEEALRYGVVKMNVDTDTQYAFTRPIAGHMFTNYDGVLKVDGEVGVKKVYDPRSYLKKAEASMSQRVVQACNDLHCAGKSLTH
Mtb FBA confirm: Mtb FBA inhibition, confirmed. shares compounds with FBA Mtb inh. purified M. tuberculosis FBA, fluorescence read-out. inhibition, % at 1 µM. hit rate 78% among 5,600;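 also: 0% = vehicle wells and 100% = reference inhibitor wells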
GDH-TPI counter-2: GDH-TPI inhibition counter-screen for FBA inhibitors | shares compounds with FBA Mtb inh | hit rate 81% among 5,600 | inhibition, % at 1 µM | GDH-TPI coupled enzyme counterscreen, fluorescence; in the data active = inhibition above about 10%
GDH-TPI DR: counter-screen for M. tuberculosis FBA inhibitors: GDH-TPI dose response | shares compounds with FBA Mtb inh | GDH-TPI coupled enzyme assay, fluorescence, artifact counterscreen | IC50, µM | hit rate 79% among 170 | AID 652145; call rule not given here
An asterisk follows results filed as active; i = inactive; . = no result given; + = active, no number. Rule as the data show it, unless noted: active = inhibition above about 27%; inactive = the rest.

SMILES	3CLpro inhibitor	PrPC surface inh	GDH-TPI counter-1	BH1578 lux ind	FBA Mtb inh	Mtb FBA confirm	GDH-TPI counter-2	others
C[N+]1(CC(=O)OCCCc2ccccc2)CCCCC1	-7	4	-3	0	30*	60*	42*
COc1cc(OC)cc(C(=O)NCC(=O)OC2CCCCC2=O)c1 (centres undefined)	.	-1	8	0	2	.	.
CCCN(CCC)CCCNC(=O)c1cc2c(=O)n(CC)c3ccccc3c2s1	-5	-25	17	-6	27*	+	+
NC(=O)c1ccsc1NC(=O)CSc1nnc(NC2CC2)s1	.	0	-11	-1	-1	.	.
COC(=O)c1ccc2cc(OC)c(OC)cc2c1	.	-3	-2	-5	13	.	.
Cc1c(OCC(=O)NCc2ccccn2)ccc2c3c(c(=O)oc12)CCCC3	2	-7	7	0	2	.	.
Cc1cc(=O)oc2cc(NC(=O)c3cccc(S(C)(=O)=O)c3)ccc12	0	11	21	0	34*	79*	62*
COc1ccccc1-c1c(-c2ccc(OCC(=O)NN)cc2O)n[nH]c1C(F)(F)F	2	6	-8	0	0	.	.
CCN1C(=O)/C(=C/N(C)c2ccccc2)OC1=S	2	-26	20	0	-6	.	.
NS(=O)(=O)c1ccc(CCNC(=O)c2coc3ccccc3c2=O)cc1	2	7	0	-4	28*	155*	99*
O=C(CN1CCN(Cc2ccccc2)CC1)NCCNc1ccc([N+](=O)[O-])cn1	0	-12	23	0	0	.	.
O=c1[nH]c(C2CCN(S(=O)(=O)c3ccc(C(F)(F)F)cc3)CC2)nc2c1nnn2Cc1ccccc1	3	1	-1	0	0	.	.
COc1ccc2cc(C(=O)NCc3ccccc3CN3CCCC3)ccc2c1	.	-15	9	-1	33*	115*	104*
Cc1ccc(C)c(Cc2c(C)nc3c(C(=O)N4CCOCC4)cnn3c2C)c1	-3	9	6	1	62*	.	+
COc1ccccc1[C@H]1C(c2cccc(C)c2)=NN(c2ccccc2)[C@@H]1CO	.	4	20	i	44*	108*	114*
Cc1ccc(C(=O)Nc2ccc(O)c(C(=O)O)c2)o1	1	8	6	0	7	.	.
CC1CN(Cc2c(O)ccc3c(=O)c(-c4ccccc4Cl)coc23)CC(C)O1 (centres undefined)	-1	12	25	0	57*	105*	87*
Cc1ccc(C)c(NC(=O)CN(C)C(=O)c2cc3ccccc3oc2=O)c1	.	0	19	0	6	.	.
O=C(O)CNS(=O)(=O)c1ccc2c3c(cccc13)C(=O)N2	1	-10	16	0	37*	+	145*
c1ccc(Nc2c(-c3ccco3)nc3ccccn23)cc1	-3	9	12	2	111*	99*	71*
C=CCNC(=O)c1c(N)n(CCN2CCOCC2)c2nc3ccccc3nc12	-3	-7	19	i	51*	38*	27*
O=S1(=O)CCN2C=C(Br)C=C(Br)C2=N1	-2	-2	30	i	29*	133*	105*
Cn1nc(-c2ccc(Cl)cc2)c2cc(C(=O)NCC3CCCO3)sc21 (centres undefined)	4	-2	7	0	63*	81*	57*
COc1cc(Br)cc2cc(C(=O)NCC3CCCO3)c(=O)oc12 (centres undefined)	2	0	4	3	2	.	.
Cc1ccc(C)c(N2CCN(C(=S)Nc3ccc4nc(N5CCOCC5)cc(C)c4c3)CC2)c1	-3	7	9	i	27*	89*	64*
SMILES	3CLpro inhibitor	PrPC surface inh	GDH-TPI counter-1	BH1578 lux ind	FBA Mtb inh	Mtb FBA confirm	GDH-TPI counter-2	others
O=C(O)c1ccc(-c2nc3ccccc3s2)o1	-7	-2	42*	-1	44*	35*	29*
O=C(Nc1nnc(/C=C/c2ccccc2)s1)c1ccco1	0	4	74*	0	34*	-1	0
O=C(CSc1nnc(-c2cccnc2)n1-c1ccccc1)Nc1ccc2c(c1)OCCO2	.	8	.	.	.	.	.
COc1cccc(CNC(=O)Cn2c(-c3ccccc3)cc(C(C)=O)c2C)c1OC	.	8	.	.	.	.	.
COc1ccc2oc(C(=O)OCC(=O)Nc3ccccc3)c(C)c2c1	5	-4	5	0	33*	+	168*
COc1ccc(-c2nc(C(=O)NCCCN3CCOCC3)cc3c2[nH]c2ccccc23)cc1OC	-7	-13	15	-1	50*	61*	46*
Cc1cc(C)nc(NC(=O)c2c(F)c(F)c(F)c(C(=O)Nc3cc(C)cc(C)n3)c2F)c1	.	-10	13	1	8	.	.
CC(C)(C)NC(=O)/C(=C/c1ccco1)c1ccccc1	-2	-8	4	-1	2	.	.
CCCCC[n+]1cccc2c3ccccc3ccc21	4	-14	9	1	100*	85*	61*
CC(=O)Oc1ccc2c(=O)c(-c3ccccc3)c(C)oc2c1	7	3	3	0	43*	49*	43*
Nc1c(C(=O)Nc2cccc(Cl)c2Cl)sc2nc(-c3cccnc3)ccc12	-3	-1	7	-1	-1	.	.
CC(C)CN(C(=O)COC(=O)c1ccccc1NCc1ccco1)c1c(N)n(Cc2ccccc2)c(=O)[nH]c1=O	.	2	-1	i	31*	152*	123*
Cc1nn(-c2ccccc2)c2sc(C(=O)NNC(=O)COc3ccccc3)cc12	1	0	17	-4	4	.	.
COc1ccc(OC)c(/C=N/NC(=O)Cc2nc3ccccc3[nH]2)c1	-2	8	14	i	74*	51*	30*
N#CC1=C2SCN(Cc3ccccc3)CN2C(=O)CC1c1ccc2c(c1)OCO2 (centres undefined)	7	1	12	0	0	.	.
CCCCN(C(=O)NC(=O)C1=C(N2CCOCC2)/C(=C/c2ccccc2)CC1)S(C)(=O)=O	-6	3	20	i	44*	128*	83*
COc1cc(OC)cc(-c2c(C#Cc3ccsc3)c3cc(-c4cc(OC)c(OC)c(OC)c4)ccc3n2C)c1	.	3	14	i	47*	6	3
COc1ccc(C(=O)c2c3ccccc3[n+]([O-])n2CCC(N)=O)cc1	.	-5	15	0	-3	.	.
O=C(O)CNc1ccccc1C(=O)O	1	-2	7	1	58*	-5	-4
